# Experimental data reported in PubChem BioAssay AID1445 (SRMLSC, 2008).
# Out of some 220,000 compounds screened, about 910 (0.41%) were called active. This excerpt belongs to a sample that is enriched for actives. Entries with a potency or affinity are not part of this list. Values without a mark were called inactive.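 The calls were made as follows: active = primary inhibition above the hit cutoff, then over 50% inhibition at one or more dose response concentrations (cut at about 23% in these data, passing the limit was not always enough); inconclusive = conflicting primary data, or primary hits not chosen for dose response; inactive = low primary inhibition, or under 50% at every dose.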
# Target: Aminopeptidase N (Plasmodium falciparum (isolate 3D7)) (UniProt O96935)
# Assay: P. falciparum M1AAP inhibitors, biochemical, fluorogenic H-Leu-NHMec substrate, 1536-well (AID 1445);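 also: plate controls were DMSO full reaction for no effect and no enzyme background for full effect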
# Conditions: recombinant M1AAP, H-Leu-NHMec fluorogenic kinetic assay; at 30 µM, active compounds read high unless noted
# Sequence of Aminopeptidase N (Plasmodium falciparum (isolate 3D7)) (O96935 whole entry, looked up): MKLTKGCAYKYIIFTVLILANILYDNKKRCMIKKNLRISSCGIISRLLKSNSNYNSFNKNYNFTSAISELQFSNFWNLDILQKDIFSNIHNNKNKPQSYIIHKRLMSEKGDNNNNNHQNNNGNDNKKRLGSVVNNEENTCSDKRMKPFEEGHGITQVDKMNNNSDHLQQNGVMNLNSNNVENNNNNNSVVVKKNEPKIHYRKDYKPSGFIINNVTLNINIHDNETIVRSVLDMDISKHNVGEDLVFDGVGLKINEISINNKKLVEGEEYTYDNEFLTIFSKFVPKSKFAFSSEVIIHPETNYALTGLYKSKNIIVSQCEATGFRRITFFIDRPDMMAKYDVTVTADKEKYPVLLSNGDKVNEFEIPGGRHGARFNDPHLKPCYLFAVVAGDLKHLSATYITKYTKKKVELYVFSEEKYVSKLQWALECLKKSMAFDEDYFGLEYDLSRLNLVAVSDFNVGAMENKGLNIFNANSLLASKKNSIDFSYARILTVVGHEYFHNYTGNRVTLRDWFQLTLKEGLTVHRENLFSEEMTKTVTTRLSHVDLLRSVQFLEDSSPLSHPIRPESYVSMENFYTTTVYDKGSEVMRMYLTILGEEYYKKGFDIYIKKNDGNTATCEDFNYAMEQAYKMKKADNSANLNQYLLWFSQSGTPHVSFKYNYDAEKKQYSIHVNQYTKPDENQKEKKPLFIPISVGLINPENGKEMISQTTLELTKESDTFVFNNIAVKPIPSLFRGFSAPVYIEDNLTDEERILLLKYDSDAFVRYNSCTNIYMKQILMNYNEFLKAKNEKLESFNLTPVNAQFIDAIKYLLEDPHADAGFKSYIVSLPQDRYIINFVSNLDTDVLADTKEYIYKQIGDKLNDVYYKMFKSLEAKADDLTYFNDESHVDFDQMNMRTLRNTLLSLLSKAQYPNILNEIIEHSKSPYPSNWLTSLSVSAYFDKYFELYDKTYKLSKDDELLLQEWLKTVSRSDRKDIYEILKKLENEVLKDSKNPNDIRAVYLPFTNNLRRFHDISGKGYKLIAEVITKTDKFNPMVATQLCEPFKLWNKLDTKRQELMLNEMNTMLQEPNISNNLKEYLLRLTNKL
row,Compound,inhibition
1,Cc1ccc(CN2C3CCCC2CC(NC(=O)c2ccc(C)cc2)C3)cc1 (centres undefined),-1.65%
2,O=C(O)CC1S/C(=N\N=C2CCCCCCC2)N(c2ccccc2)C1=O (centres undefined),7.68%
3,COc1ccccc1NS(=O)(=O)c1ccc(N/N=C/c2ccccc2OCC(=O)O)c([N+](=O)[O-])c1,13.1%
4,Cc1sc2ncn(CC(=O)N3CCOCC3)c(=O)c2c1-c1ccccc1,22.3%
5,Cc1c(NC(=O)CN2C(=O)NC3(CCCCC3)C2=O)c(=O)n(-c2ccccc2)n1C,-1.23%
6,CCOc1cc(OCC)nc(S(C)(=O)=O)n1,2.35%
7,CCC(=O)N1N=C(c2c(-c3ccccc3)c3cc(Cl)ccc3[nH]c2=O)CC1c1ccco1 (centres undefined),22.1%
8,O=C(NCCc1nc2ccccc2[nH]1)c1ccco1,-3.58%
9,CCOC(=O)COc1ccc(/C=C/[N+](=O)[O-])c(OCC(=O)OCC)c1,1.07%
10,C[C@H](CCC(=O)O)[C@H]1CC[C@H]2[C@@H]3C(=O)C[C@@H]4CC(=O)CC[C@]4(C)[C@H]3CC(=O)[C@]12C,7.14%
11,CC1CCCCC1NC(=O)CSc1nnc(CNC(=O)c2ccccc2)n1C (centres undefined),-2.54%
12,Cc1cccc2cc(CN(CCN3CCOCC3)C(=O)NCc3ccccc3)c(=O)[nH]c12,11.1%
13,O=C(N/N=C(\CC(=O)c1cccs1)C(F)(F)F)c1cccnc1,22.1%
14,O=C(Oc1ccc(OC(=O)c2ccco2)c(S(=O)(=O)c2ccc(Cl)cc2)c1)c1ccco1,4.36%
15,Cc1onc(-c2ccccc2Cl)c1C(=O)Nc1ccc(-c2cn3cccnc3n2)cc1,3.1%
16,NC1=Nc2cccc3cccc1c23,3.4%
17,Cc1nc(-c2cccc(NS(=O)(=O)c3ccccc3)c2)cs1,12.7%
18,N#Cc1c(N)sc(=S)c2c1CCCC2,9.2%
19,Cc1nnc(-n2ncc(C#N)c2N)c2nn(-c3cccc(Cl)c3)c(C)c12,0.94%
20,COc1ccc(OC)c(C(=O)c2c(C)oc3cc([N+](=O)[O-])c(O)c([N+](=O)[O-])c23)c1,7.96%
21,Cc1ccc(Oc2cc(NC(=O)CCCn3nc([N+](=O)[O-])c(Cl)c3C)cc([N+](=O)[O-])c2)cc1,2.94%
22,Cc1[nH]nc2c1C(c1ccc(-c3ccc(Cl)cc3)o1)C(C#N)=C(N)O2 (centres undefined),-0.1%
23,Fc1cccc(/C=N/Nc2ncnc3nc[nH]c23)c1,17.8%
24,O=C(C(=O)N1CCN(c2cccc(Cl)c2)CC1)c1c[nH]c2ccccc12,2.96%

row,Compound,inhibition
1,CCOC(=O)C1CCCN(CC(=O)/C=C2/N(C)c3ccccc3C2(C)C)C1 (centres undefined),9.72%
2,O=C1OC(c2cccs2)=N/C1=C\c1ccc(-c2ccccc2Cl)o1,15.5%
3,COc1ccc(OC)c(CC(NC(C)=O)C(=O)NC2CCN(c3nc(OC)nc(OC)n3)CC2)c1 (centres undefined),4.38%
4,N/C(Cc1nc(-c2ccc(Br)cc2)cs1)=N\O,1.76%
5,CCOC(=O)c1ccc(-n2c(C)nc3ccccc3c2=O)cc1,3.03%
6,O=C(Cc1c(Cl)cccc1Cl)NCCc1ccc(Cl)cc1,13.8%
7,CC(c1ccccc1)N1C(=O)/C(=C/c2ccncc2)SC1=S (centres undefined),-2.44%
8,COc1ccccc1NC(=S)N1CCCC1,8.78%
9,Cc1ccc(-c2cc(N)n(Cc3ccc(Cl)cc3)n2)cc1,12.9%
10,CC1=CC2=NC(=O)/C(=C/c3coc4ccc(Cl)cc4c3=O)C(=N)N2O1,7.94%
11,CCOC(=O)N1CCN(C(=O)COc2ccccc2Cl)CC1,4.17%
12,COc1cccc(S(=O)(=O)Nc2ccc(C(=O)Nc3ccncc3)cc2)c1,-3.5%
13,O=C(CCC(=O)N(CC(=O)NC1CCCC1)Cc1ccc2c(c1)OCO2)Nc1nccs1,12.3%
14,O=C(CSc1nnc(Cc2ccccc2)n1C1CCCCC1)N1CCOCC1,4.89%
15,COc1ccc(-c2csc(NC(=O)c3cccs3)c2C(=O)O)cc1OC,19.5%
16,Cn1c(SCC(=O)N2CCOCC2)nnc1-c1ccc(NC(=O)c2ccccc2F)cc1,3.9%
17,C=CCn1c(-c2ccccc2[N+](=O)[O-])n[nH]c1=S,-1.25%
18,Cc1ccc(C(=O)C2=C(O)C(=O)N(Cc3ccccc3)C2c2cccnc2)o1 (centres undefined),15.2%
19,COC(=O)N/N=C/c1cc(OC)c(O)c([N+](=O)[O-])c1,14.3%
20,CN1C(=O)/C(=N/OC(=O)c2ccccc2)c2ccccc21,-0.99%
21,O=C(Cc1c[nH]c2ccccc12)N/N=C/c1ccccc1O,20.7%
22,CC(C)CC(NC(=O)OC(C)(C)C)C(=O)NCc1ccccc1 (centres undefined),-0.35%
23,O=C(NN=C1CCCCCC1)NC1CCCCC1,-3.52%
24,CCOC(=O)CC1C(=O)NCCN1S(=O)(=O)c1ccc(C)cc1 (centres undefined),-1.42%

row,Compound,inhibition
1,CCN(Cc1ccccc1)C(=O)c1cc(COc2c(F)cccc2F)on1,5%
2,Nc1ncc(Br)cc1S(=O)(=O)NCCC(=O)Nc1cccc(Cl)c1,0.42%
3,Cc1[nH]n(-c2ccccc2)c(=O)c1N=Nc1ccccc1,4.86%
4,Cc1cccc(OCC(=O)NCC(=O)N/N=C/c2cccnc2)c1,8.13%
5,COc1ccc(CCNC(=O)C2CCN(S(=O)(=O)c3cc(OC)ccc3OC)CC2)cc1,14.3%
6,CCc1nnc(NC(=O)c2ccc3ccccc3n2)s1,18.2%
7,Cc1cc(Cl)n2c(nc3ccccc32)c1C#N,-0.99%
8,O=C(c1ccc2c(=O)n3c(nc2c1)CCCCC3)N1CCN(c2ccccc2)CC1,7.74%
9,COc1ccc(N2CCN(Cc3cc(=O)oc4cc(-c5ccccc5)c(O)cc34)CC2)cc1,-0.12%
10,Cc1nn(Cc2ccccc2)c(Cl)c1/C=C1\NC(=S)NC1=O,4.75%
11,COC(=O)/C(N=Nc1cccc(C(F)(F)F)c1)=C(\C)O,8.29%
12,COc1ccc(C(=O)NNC(=O)CCC(=O)Nc2cc(C)on2)cc1,6.61%
13,CCCCn1c(NC(=O)c2ccc(Br)o2)c(S(=O)(=O)c2ccccc2)c2nc3ccccc3nc21,8.47%
14,Cc1ccc(-c2nc3ncccc3o2)cc1NC(=S)NC(=O)c1ccco1,4.38%
15,CCn1c(COc2ccc(=O)n(-c3ccccc3)n2)nnc1SCc1ccccc1,1.85%
16,CC(=O)Nc1ccccc1-c1nc2ccc(C(=O)N3CCN(c4cccc(C)c4)C(C)C3)cc2[nH]c1=O (centres undefined),6.05%
17,COC(CNC(=O)C1CCCCC1C(=O)O)OC (centres undefined),-2.33%
18,COc1ccc(O)c(C(=O)c2cc(C#N)c(=O)n(-c3ccc(Cl)cc3)c2)c1,4.39%
19,CCCOC(=O)Nc1nc2ccccc2o1,-8.89%
20,CC(C)(C)c1ccc(SCCc2ccccn2)cc1,0.53%
21,O=c1oc2c(CN3CCCCC3)c(O)ccc2c2c1CCCCC2,42.2% (active)
22,CCCc1cc(=O)oc2cc(OCC(=O)N(C)C)c(Cl)cc12,-0.86%
23,C=CCn1c(COc2ccccc2)nnc1SCC(=O)O,0.9%
24,COc1cccc(/C=C2\SC(N)=NC2=O)c1OS(=O)(=O)c1ccccc1,12.7%

row,Compound,inhibition
1,Cn1c(Cc2ccccc2)nnc1SCC(=O)NC1CCCCC1,-1.27%
2,COC(=O)c1cn(-c2ccccc2)c(=O)c2ccccc12,0.56%
3,Cc1ccc(Cl)cc1NC(=O)c1cccc(OC(F)F)c1,5.73%
4,C=C1CCN([C@@H](C)C(=O)NCc2ccc(OC)cc2)S(=O)(=O)c2ccccc21,6.29%
5,CCCCc1nc(NCCN)c(C#N)c2c1CSC(C)(C)C2,2.56%
6,CCOc1ccccc1C(=O)Nc1nnc(SCC(=O)N2CCOCC2)s1,2.46%
7,COc1ccc(NC(=O)c2ccccc2C)c(OC)c1,5.69%
8,CCOc1cc(NS(=O)(=O)c2ccc(OC)cc2)c(OCC)cc1NC(=O)c1ccco1,1.99%
9,CC(CCC(=O)O)C1CC[C@@]2(C)C3C(=O)CC4C(C)(C)C(O)CC[C@]4(C)C3C(=O)C[C@]12C (some centres undefined),3%
10,O=C(c1cccc(Oc2c(Cl)cccc2[N+](=O)[O-])c1)N1CCCCC1,4.82%
11,Cc1ccccc1NC(=O)c1ccccc1O,12.9%
12,N=C1S/C(=C\c2ccco2)C(=O)N1c1ccc2c(c1)OCO2,10%
13,CCc1nnc(NS(=O)(=O)c2ccc(NC(=S)NC(=O)/C=C/c3ccc(C(C)C)cc3)cc2)s1,19.8%
14,O=C(CCCN1C(=O)/C(=C\c2ccco2)SC1=S)Nc1ccc2ccccc2c1,11.9%
15,CCCOc1ccc(CSc2n[nH]c(C)n2)cc1,8.48%
16,Cc1ccc(C2=Nc3ccc(Br)cc3C(c3ccncc3)=NN2)cc1,-0.32%
17,Cc1ccc(N2CC(C(=O)NCCCn3ccnc3)CC2=O)cc1 (centres undefined),-4.35%
18,CCOC(=O)CNc1nc(Cl)nc(NC(C)(C)C)n1,5.43%
19,CC12CCC(C/C1=N\N=C1\NC(=O)/C(=C\c3cccc(Br)c3)S1)C2(C)C (centres undefined),6.04%
20,Cc1cccc(NC(=O)N(Cc2cc3cc(C)cc(C)c3[nH]c2=O)CC2COCCO2)c1 (centres undefined),2.91%
21,CCCCC1NC(C(=O)O)CS1 (centres undefined),-4.57%
22,Cc1cccc(N2CCN(Cc3cnc(Cl)s3)CC2C)c1 (centres undefined),3.39%
